# Assay results: publication PMC4336329 (PLoS ONE, 2015)
# About 14,000 (4.5%) of roughly 310,000 compounds showed an effect of 50% or more. Effects have a minus sign here. This is one part of a sample in which strong results are shown more often than they occur.
# Target: human ether-à-go-go-related gene (hERG) potassium channel (human, UniProt Q12809)
# Assay: primary screen, population patch clamp on CHO cells stably expressing hERG; higher = less effect of the substance
# 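Further: peak tail current of the secondary pulse compared with the same well before compound.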
# Sequence of human ether-à-go-go-related gene (hERG) potassium channel (Q12809 whole entry, looked up): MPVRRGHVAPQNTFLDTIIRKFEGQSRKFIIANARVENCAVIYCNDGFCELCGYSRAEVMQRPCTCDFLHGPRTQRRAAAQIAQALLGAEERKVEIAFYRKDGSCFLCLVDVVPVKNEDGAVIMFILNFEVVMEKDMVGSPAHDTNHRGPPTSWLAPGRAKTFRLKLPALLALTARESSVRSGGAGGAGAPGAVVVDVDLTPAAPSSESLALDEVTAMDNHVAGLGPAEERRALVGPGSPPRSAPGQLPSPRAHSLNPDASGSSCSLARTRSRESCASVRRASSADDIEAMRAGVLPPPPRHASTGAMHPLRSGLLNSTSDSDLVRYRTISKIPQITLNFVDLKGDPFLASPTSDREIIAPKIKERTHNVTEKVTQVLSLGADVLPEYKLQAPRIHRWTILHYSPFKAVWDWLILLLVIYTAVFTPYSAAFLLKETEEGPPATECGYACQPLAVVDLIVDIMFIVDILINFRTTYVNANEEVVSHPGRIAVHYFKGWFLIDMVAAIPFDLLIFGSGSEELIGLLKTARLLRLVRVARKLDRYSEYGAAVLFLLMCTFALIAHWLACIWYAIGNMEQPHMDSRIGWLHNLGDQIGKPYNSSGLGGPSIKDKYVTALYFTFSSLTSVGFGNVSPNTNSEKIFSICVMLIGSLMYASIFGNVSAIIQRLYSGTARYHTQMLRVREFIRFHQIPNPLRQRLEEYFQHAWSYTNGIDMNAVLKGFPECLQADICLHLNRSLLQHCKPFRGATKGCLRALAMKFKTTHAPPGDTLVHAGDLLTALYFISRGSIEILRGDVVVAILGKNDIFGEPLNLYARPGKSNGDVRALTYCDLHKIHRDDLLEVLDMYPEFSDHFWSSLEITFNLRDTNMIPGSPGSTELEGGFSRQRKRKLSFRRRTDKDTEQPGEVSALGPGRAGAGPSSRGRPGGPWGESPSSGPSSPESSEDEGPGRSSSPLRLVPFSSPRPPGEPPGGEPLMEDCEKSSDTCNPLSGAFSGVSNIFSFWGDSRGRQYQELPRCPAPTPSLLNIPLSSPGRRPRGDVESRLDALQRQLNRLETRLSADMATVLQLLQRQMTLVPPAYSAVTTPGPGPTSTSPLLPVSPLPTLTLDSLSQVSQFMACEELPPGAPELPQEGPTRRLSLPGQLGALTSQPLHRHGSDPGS
row,Compound,"hERG current change (%, negative = inhibition) at 10uM"
1,O=C(NCc1ccccc1CN1CCCC1)c1cccc(N2CCCC2=O)c1,-3.11%
2,O=C(CNS(=O)(=O)c1ccccc1)NCC(=O)OCc1ccc(Br)cc1,-6.92%
3,CCC(Sc1nc2ccccc2o1)C(=O)Nc1nnc(C)s1 (centres unmarked),-12.4%
4,O=c1oc(Nc2ccc(F)cc2)nc2ccccc12,6.68%
5,Cc1cc(S(=O)(=O)N2CCN(c3c(C)cccc3C)CC2)ccc1F,-4.1%
6,Cc1ccc([N+](=O)[O-])cc1N(CC(=O)N1CCCCC1)S(C)(=O)=O,12.2%
7,CCNC(=O)COC(=O)c1cc(-c2ccccc2)nn1-c1ccccc1,-61.8%
8,CCC(C)CCN1C(Nc2ccccc2)=NC[C@@H]1C (some centres unmarked),-4.88%
9,CC1CCN(C(=O)c2nc[nH]c2C(=O)OCCNC(=O)OC(C)(C)C)CC1,4.23%
10,CCc1ccc2c(CN3CCOCC3)cc(=O)oc2c1,-31.7%
11,Cl.O=C(NCCN1CCOCC1)c1cn(-c2ccccc2)nc1-c1cccs1,-25.6%
12,Cn1c2ccccc2c(=O)c2c(=O)n(C3CCCCC3)c(-c3ccco3)nc21,-53.9%
13,CCN(CC)c1nc2c(c(=O)[nH]c(=O)n2C)n1CCCc1ccccc1,-45.3%
14,CCCC(=O)N1CCN(c2ccc(NC(=O)c3cccs3)cc2)CC1,-18.2%
15,CC(C)COP(=O)(OCC(C)C)C(O)c1ccccc1F (centres unmarked),-1.27%
16,CCOC(=O)N1CCN(c2nnnn2-c2ccccc2)CC1,-0.913%
17,CC(CCc1ccccc1)NCc1ccc(Cl)cc1Cl.O=C(O)C(=O)O (centres unmarked),-31.5%
18,O=S(=O)(Nc1ccc(Br)cc1)c1cccc2nonc12,5.71%
19,Cc1ccc(NC(=O)CCN2CC(C)OC(C)C2)cc1C.Cl (centres unmarked),19.1%
20,CCn1c(=O)cc(OCC(=O)N2CCN(c3ccc(F)cc3)CC2)c2ccccc21,-69.8%
21,COC(=O)CCc1nc2c(C#N)c(-c3ccc(Cl)cc3)ccn2n1,-2.07%
22,Cc1noc(N)c1C1(O)C(=O)Nc2c(Cl)cc(Cl)cc21 (centres unmarked),0.32%

row,Compound,"hERG current change (%, negative = inhibition) at 10uM"
1,C=CCn1cc(C(=O)OC)c(=O)c2cc(S(=O)(=O)N3CCCCCC3)ccc21,-0.223%
2,COc1ccc(NC(=O)C/C(C)=N/NC(=O)C(=O)NC2CCCCC2)c(OC)c1,-8.46%
3,CC(C)(C)c1ccc(C(=O)NNC(=O)CCc2ccccc2)cc1,7.16%
4,COc1ccc(CC[NH+](C)CCCN2CC(c3ccccc3)CC2=O)cc1OC.O=C([O-])C(=O)[O-] (centres unmarked),-71.1%
5,Cc1cccc(N2CCN(Cc3ccc4c(c3)OCO4)CC2)c1C,3.83%
6,Cc1ccc(NC(=O)c2sc3nc(N4CCOCC4)c4c(c3c2N)CC(C)(C)OC4)cc1,5.7%
7,Cc1ccc([N+](=O)[O-])c(OCCCN2CCCCCC2)c1.O=C(O)C(=O)O,-58.6%
8,CC(C)CN1CCN(Cc2ccc(C#CC(C)(C)O)cc2)CC1CCO (centres unmarked),8.57%
9,Cc1cc(C)c(S(=O)(=O)N2CCCOC2CNC(=O)C(=O)NCc2cccs2)c(C)c1 (centres unmarked),-8.31%
10,CN1CCC(N(CCc2ccccc2)C(=O)CCC(=O)O)CC1,-1.87%
11,O=C(NCc1ccncc1)C1CCN(S(=O)(=O)Cc2ccccc2)CC1,-10.4%
12,CCOC(=O)C1(CC2CC2)CCN(S(=O)(=O)/C=C/c2ccccc2)CC1,-18.4%
13,CSc1cccc(NC(=S)N2CCC(N(C)C(C)C)CC2)c1,-16.2%
14,Cc1ccc(CNC(=O)COC(=O)Cn2nc(C)c([N+](=O)[O-])c2C)cc1,-16.3%
15,Cc1c2c(nc3ccccc13)CC(C)(C)CC2=O.Cl,0.994%
16,Cc1cc(C)c(S(=O)(=O)NC2CCN(Cc3ccccc3)CC2)c(C)c1.Cl,-47.6%
17,Cc1nnc(SCc2nnc(-c3ccccc3Br)o2)n1-c1ccccc1,-14.6%
18,COc1cc(CN2CCC(C(=O)N3CCN(c4ccccc4F)CC3)CC2)ccc1O.O=C(O)C(=O)O,-19.9%
19,CC(C)c1ccc(NC(=O)CSc2nc(=O)n(CCCN3CCOCC3)c3c2CCC3)cc1,-51.3%
20,COc1ccccc1NC(C)=[N+](C)CCNS(=O)(=O)c1ccc(Cl)cc1.[I-],-58.7%
21,COc1ccccc1OCC(=O)Nc1cccc(-c2nc3ccccc3o2)c1,0.23%
22,O=C(Nc1ccc([N+](=O)[O-])cc1)Nc1ccc2c(c1)OCCO2,24.6%
